Holding throughout (test): NCI-60 one-dose screen, 48 h (100 = growth as untreated, 0 = no growth, -100 = all killed)
In assay [1] the test system is DU-145 prostate. To be noted: 10 µM unless noted.
For assay [2], the system named is K-562 leukemia. The note with it: 10 µM unless noted.
Assay [3] concerns MALME-3M melanoma. To be noted: 10 µM unless noted.
The test system of assay [4] is RXF 393 renal. To be noted: 10 µM unless noted.
The test system of assay [5] is SF-268 CNS. The note with it: 10 µM unless noted.
The test system of assay [6] is SF-295 CNS. The note with it: 10 µM unless noted.
The test system of assay [7] is SF-539 CNS. To be noted: 10 µM unless noted.
In assay [8] the test system is UACC-257 melanoma. To be noted: 10 µM unless noted.
Assay [9] deals with M14 melanoma. The note with it: 10 µM unless noted.
Assay [10] concerns HCT-15 colon. To be noted: 10 µM unless noted.
The test system of assay [11] is HT29 colon. To be noted: 10 µM unless noted.
For assay [12], the system named is SNB-75 CNS. The note with it: 10 µM unless noted.
The test system of assay [13] is SNB-19 CNS. To be noted: 10 µM unless noted.
The test system of assay [14] is U251 CNS. The note with it: 10 µM unless noted.
The test system of assay [15] is PC-3 prostate. To be noted: 10 µM unless noted.
Assay [16] relates to SK-MEL-5 melanoma. To be noted: 10 µM unless noted.
Assay [17] relates to UACC-62 melanoma. To be noted: 10 µM unless noted.
Assay [18] concerns SK-MEL-28 melanoma. The note with it: 10 µM unless noted.
Assay [19] concerns MDA-MB-231 breast. To be noted: 10 µM unless noted.
Assay [20] deals with LOX IMVI melanoma. The note with it: 10 µM.

Our source for the growth values is PubChem BioAssay (NCI).

Each structure is given as a SMILES string. About 83,000 compounds went through this panel and 20% of them were active in at least one assay; those are over-represented in the sample as a whole.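 Compound tested at a single concentration for 48 hours in 96-well plates; a percent growth value below 10 was scored as active.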 A number with no mark means an inactive call. Active and inactive are the calls of the source.

Turning to `CNC(=O)c1cccc(NC(=O)c2ccc3c(c2)nnn3/C(C#N)=C/c2ccccn2)c1`, the growth was 21.7% in [1]; 0.0446% (active) in assay [2]; -97% (active) in [3]; -97.9% (active) in [4]; 24.4% in assay [5]; 84.3% in assay [6]. The growth in assay [7] was -72.8% (active); in assay [8] it was -67.2% (active); in assay [9] it was -73.6% (active); in assay [10], -31.3% (active); in assay [11], -84.4% (active); in assay [12], 73%. Further, the growth in [13] is 71%; in assay [14], -12.4% (active); in assay [15] it was 2.89% (active); in assay [16], -13.4% (active); in assay [17] it was -86.6% (active); in assay [18], -76.6% (active).
Consider `CC(=O)Nc1cccc(Nc2nc(N[C@H]3CCCc4ccccc43)c3ccccc3n2)c1`, for which the growth was 104% in assay [1]; 94.2% in assay [2]; 102% in assay [3]; 120% in [4]; 95.5% in assay [5]; 97.3% in [6]. Also, the growth in assay [7] was 97.2%; in assay [8] it was 102%; in [9], 101%; in assay [10], 97.5%; in [11], 104%; in [12], 90.6%. For the same compound, the growth in [13] was 96.9%; in assay [14] it was 105%; in [15], 115%; in assay [16], 105%; in assay [17] it was 92%; in [18], 104%.
Take `O=C(O)c1ccc(-c2ccc(/C=N/NC(=O)c3[nH]c4ccc(Br)cc4c3-c3ccccc3)s2)cc1`: the growth in assay [1] was 28.2%; in assay [2] it was 22.5%; in [3], -8.14% (active); in assay [4], -24.4% (active); in assay [5] it was 21.1%; in assay [6], -11.9% (active). Also, the growth in assay [7] was 1.96% (active); in assay [8], 44.3%; in assay [9] it was 28.2%; in assay [10], -34.6% (active); in [11] it was -7.12% (active); in [12], -11.3% (active). The growth in assay [13] is 14.4%; in assay [14], 14.5%; in assay [15], 18.7%; in assay [16], -49.6% (active); in assay [17], -51.9% (active); in [18] it was 11.9%.
Turning to `CSc1ccccc1NC(=O)c1ccc2nnn(/C(C#N)=C/c3ccccn3)c2c1`, the growth in assay [1] was -97.9% (active); in assay [2], 1.03% (active); in [3], -94.7% (active); in [4], -98.8% (active); in [5], 6.52% (active); in assay [6] it was 2.24% (active). In addition, the growth in assay [7] is -100% (active); in [8], -89.8% (active); in [9], -93.6% (active); in assay [10] it was -79.9% (active); in assay [11] it was -92.1% (active); in [12], 67.9%. Besides, the growth is 0.0552% (active) in assay [13]; -90.9% (active) in assay [14]; -71% (active) in [15]; -98.9% (active) in [16]; -98.8% (active) in assay [17]; -99.2% (active) in assay [18].
Turning to `O=c1oc2ccccc2cc1-c1csc(N=Nc2c(O)[nH]c3ccc(Cl)cc23)n1`, the growth in [1] was 98%; in [2], 104%; in assay [3] it was 96.2%; in assay [19], 113%; in assay [5], 82.1%; in assay [6], 87.9%. Moreover, the growth was 94.2% in [7]; 104% in assay [8]; 109% in assay [9]; 98.8% in [10]; 107% in [11]; 98.1% in assay [12]. The growth is 89.7% in assay [13]; 101% in assay [14]; 108% in assay [15]; 98.7% in [16]; 92% in assay [17]; 100% in assay [20]. Besides, the growth in [18] is 109%.
On to `CC1=C(C(=O)c2ccccc2)C(c2cccc3ccccc23)n2c(nc3ccccc32)N1` (stereo not given), for which the growth is 67.3% in assay [1]; 39.3% in assay [2]; 57.4% in [3]; 76.4% in assay [4]; 60.1% in assay [5]; 76.9% in [6]. The growth is 1.2% (active) in assay [7]; 84% in assay [8]; 73.5% in assay [9]; 70.3% in assay [10]; 50.5% in [11]; 60.3% in assay [12]. The growth in assay [13] was 66.1%; in assay [14], 17%; in assay [15], 53.2%; in [16], 62.1%; in assay [17], 37.5%; in [18], 84.1%.
Consider `Cc1ncsc1-c1ccc(CNC(=O)[C@@H]2C[C@@H](O)CN2C(=O)[C@@H](NC(=O)C2(F)CC2)C(C)(C)C)c(OCCOCCOCCOCCOc2nc(Nc3cc(S(C)(=O)=O)ccc3N[C@@H](c3cccc4c3OC(F)(F)O4)c3ncccc3Cl)nc(N3CCNCC3)n2)c1`, for which the growth in [1] was 69%; in assay [2], 23.1%; in [3], 41.4%; in assay [4], 65.3%; in [5], 65.7%; in assay [6], 101%. Moreover, the growth was 70.1% in assay [7]; 94.4% in assay [8]; 97.5% in assay [9]; 99.4% in [10]; 88.1% in assay [11]; 63.2% in assay [12]. The growth in assay [13] was 64.8%; in assay [14], 65.8%; in assay [15], 71.7%; in [16] it was 65.4%; in assay [17], 84.8%; in [18], 89.2%.
For `N#Cc1c(-c2cccnc2)cc(-c2ccc3ccccc3c2)[nH]c1=O`, the growth in assay [1] was 80.2%; in assay [2] it was 86.6%; in [3] it was 94.8%; in assay [4], 50.6%; in assay [5] it was 71.7%; in assay [6] it was 71.4%. Also, the growth in assay [7] is 7.22% (active); in assay [8], 105%; in [9], 116%; in assay [10], 80.7%; in assay [11], 111%; in [12], 14.4%. Further, the growth in assay [13] was 66.1%; in assay [14], 77.7%; in assay [15] it was 95.5%; in assay [16], 78.2%; in assay [17] it was 93.8%; in assay [18] it was 104%.
